The values below come from PubChem BioAssay (NCI).

Each structure is given as a SMILES string. Values joined by “and” are separate entries in the source; they are usually repeats but may differ in a detail not shown here. Equal entries are not always repeated. The panel holds about 83,000 compounds, 20% with a hit somewhere; the sample as a whole holds those more often.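 The test compound was applied at a single concentration to cells in 96-well plates for 48 hours, and percent growth was recorded.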 Active and inactive are the calls of the source.

The subject of this test is HOP-92 NSCLC. Nature of the test: NCI-60 one-dose screen, 48 h (100 = growth as untreated, 0 = no growth, -100 = all killed). The note with it: 10 µM unless noted. Here is the method: Growth inhibition of the HOP-92 human Non-Small Cell Lung tumor cell line is measured as a screen for anti-cancer activity. Cells are grown in 96 well plates and exposed to the test compound for 48 hours. Compounds are tested at a single concentration, which is 10^-5 M for most compounds. The reported endpoint is percent growth (GI% or GIPRCNT), where numbers from 0 - 100% represent growth inhibition, and numbers from -100% - 0 represent cell death. For example, a value of 40 represents 60% growth inhibition. A value of 0 means no net growth occurred over the course of the experiment. A value of -40 indicates 40% of cells at the beginning of the experiment died by the end of the experiment. A value of -100 means all cells are dead at the end of the experiment.
NCI-60 Human Tumor Cell Lines Screen was performed using the standard one-dose NCI protocol, which is described in more detail at https://dtp.cancer.gov/discovery_development/nci-60/default.htm.
Compounds with GIPRCNT values below 10 were considered active. Activity score was based on GIPRCNT using the following formula: […]
Score is 0 for GIPRCNT values of 100 or above, 50 for GIPRCNT values of 0, and 100 for GIPRCNT values of -100.
As for `O=c1[nH]c(=O)n(C2OC(CO)C(O)C2O)cc1I` (stereo not given), the growth was 77.7% (inactive).

Turning to `O=C1C=CC(=O)N1Cc1ccco1`, the growth was 102% (inactive).

Turning to `CCNCc1ccccc1`, the growth is 113% (inactive).

For `Nc1nc(-c2ccccn2)cc(-c2cc(-c3ccccn3)nc(N)n2)n1`, the growth is 103% (inactive).

On to `Nc1ccccc1SC(CC(=O)c1ccccc1)c1cccc([N+](=O)[O-])c1` (stereo not given), for which the growth is 95.9% (inactive).

For the compound `CC(=O)Oc1cc(C(C)C)c(OCCN(C)C)cc1C`, the growth was 107% (inactive).

Take `Cc1c(O)nc(N)[nH]c1=O`: the growth was 108% (inactive).

For `COc1ccc([N+](=O)[O-])cc1OC`, the growth was 93.5% (inactive) and 92.7% (inactive).

For the compound `O=C(OCc1ccccc1)c1ccccc1`, the growth was 89.6% (inactive).

For the compound `COc1ccc(S(=O)(=O)c2ccc(F)cc2)cc1`, the growth is 92.7% (inactive).

Consider `CCN(CC)Cc1cc2[nH]c3c4ccc(Cl)cc4ncc3c2cc1OC`, for which the growth is 60.6% (inactive) and 78% (inactive).

In the case of `CC(=O)Nc1ccc(OC(C)=O)cc1`, the growth is 102% (inactive).

Take `Clc1ccc2sc(-c3ccccc3)nc2c1`: the growth is 105% (inactive).

In the case of `CCOC(=O)c1ccncc1`, the growth was 108% (inactive).

Turning to `Cn1c(N)c(N=O)c(=O)n(C)c1=O`, the growth was 103% (inactive).

On to `Cc1nc2c(=O)[nH]c(=S)[nH]c2[nH]c1=O`, for which the growth is 111% (inactive).

Turning to `O=C(O)c1ccc2c3ccc(C(=O)O)c4c(C(=O)O)ccc(c5ccc(C(=O)O)c1c25)c43`, the growth was 112% (inactive).

For the compound `O=[N+]([O-])c1ccc(NC2CCCCC2)nc1`, the growth was 114% (inactive) and 81.8% (inactive).

Regarding `CSc1nc(N)c(N)c(N)n1`, the growth was 86.6% (inactive).

For the compound `CCOC(=O)c1ccc(N2C(=O)C(Cl)(c3ccccc3)C2c2ccco2)cc1` (stereo not given), the growth was 63.7% (inactive).

Regarding `O=[N+]([O-])c1cccc2ccc(N/N=C/c3ccccc3O)nc12`, the growth was 67.7% (inactive) and 77.7% (inactive).

For `Cc1cc(=NO)cc(C)n1O`, the growth was 111% (inactive).

Take `OCc1cccc(F)c1`: the growth is 118% (inactive).

Take `CC1=CC(=O)C=CC1=Nc1ccc(N(C)C)cc1`: the growth was 81.2% (inactive) and 7.79% (active).

`Nc1c(S(=O)(=O)O)cc(Br)c2c1C(=O)c1ccccc1C2=O`: the growth was 73.4% (inactive).

Consider `COC(=O)c1nc(N)nc(C(=O)OC)c1C(=O)c1ccc(F)cc1`, for which the growth was 101% (inactive).

`Cn1c(-c2ccccc2)cc(=O)cc1-c1ccccc1`: the growth is 90.3% (inactive).

Take `O=C(N=C1C(=O)C2(CCCCC2)C2(N=C(c3ccccc3)OC2=O)C12CCCCC2)c1ccccc1` (stereo not given): the growth was 41.7% (inactive).

As to `OCCCc1ccccc1`, the growth is 94.7% (inactive).

`CC1CC(O)CC(C)(C)C1.CC1CC(O)CC(C)(C)C1.CC1CC(O)CC(C)(C)C1.CC1CC(O)CC(C)(C)C1.[Ti]` (stereo not given): the growth is 99.2% (inactive).

On to `NNC(=O)Nc1ccccc1`, for which the growth was 90.8% (inactive).

With `CCOC(=O)c1ccc(C(=N)N)cc1`, the growth was 80.2% (inactive).

For the compound `COc1ccc(COC=O)cc1`, the growth was 109% (inactive).

Consider `CCCC(=O)Oc1ccc(CC)cc1`, for which the growth is 115% (inactive).

For the compound `N#CC(=S)Nc1ccc(Cl)c(Cl)c1`, the growth is -15.6% (active).

Take `CCCCC/C(C)=N\NC(N)=S`: the growth was 93.2% (inactive).

With `Nc1[nH][nH]c(=O)c1N=Nc1ccccc1`, the growth was 101% (inactive).

With `CC1(C)OC(=O)C(=Cc2ccc(C#N)cc2)C(=O)O1`, the growth is 87.9% (inactive).

As to `COC(=O)c1nc(=S)[nH]c(C(=O)OC)c1C(=O)c1ccc(OC)cc1`, the growth was 95.9% (inactive).

Take `CN(C)CC(CN(C)C)C(O)c1ccccc1` (stereo not given): the growth is 97.9% (inactive).
